According to PubChem BioAssay (EPA / NIEHS):
Inconclusive results are not listed. Active and inactive are the calls of the source. Rule for the calls: active = hit-call score of the fitted dose curve at least 0.9, where 1 is the maximum; inconclusive = response in the unintended direction; inactive = score below 0.9.

read-out: Cytochrome P450 2C19 (Homo sapiens) (UniProt P33261); assay: CLD_CYP2C19_24hr: CellzDirect (CLD) Gene Expression Assay for xenobiotic metabolism (CYP2C19) at 24 hours (AID 2283687);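 note: activity means mRNA induction above DMSO vehicle baseline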
Protocol: CLD_24hr is a cell-based, multiplexed-readout assay that uses hepatocyte, a human liver primary cell, with measurements taken at 24 hours after chemical dosing in a 96-well plate.CLD_CYP2C19_24hr is one of 16 assay component(s) measured or calculated from the CLD_24hr assay. It is designed to make measurements of mRNA induction, a form of inducible reporter, as detected with chemiluminescence signals by Quantitative Nuclease Protection Assay (qNPA) technology.Data from the assay component CLD_CYP2C19_24hr was analyzed at the endpoint, CLD_CYP2C19_24hr, in the positive analysis fitting direction relative to DMSO as the negative control and baseline of activity. Using a type of inducible reporter, gain-of-signal activity can be used to understand changes in the reporter gene as they relate to the gene CYP2C19. Furthermore, this assay endpoint can be referred to as a primary readout. To generalize the intended target to other relatable targets, this assay endpoint is annotated to the cyp intended target family, where subfamily is xenobiotic metabolism.
Human hepatocyte cultures were treated daily for two consecutive days with fresh dosing solutions containing appropriate concentrations of the 320 ToxCast chemicals (chemical identities were blinded to CellzDirect and other ToxCast collaborators), vehicle control (0.2% DMSO), and positive control inducers as summarized in Table 1. Due to the large number of treatment groups and chemicals examined, the ToxCast chemicals were divided into two groups (spanning two independent cultures of hepatocytes from separate donor preparations (Hu778: ToxCast plates 1 and 2; Hu776: ToxCast plates 3 and 4). Each preparation of human hepatocyte cultures was treated with respective vehicle control, medium only control, set of six positive controls/reference chemicals for the five hepatic receptor pathways, and a subset of eight of the ToxCast chemicals (indoxacarb, pyrithiobac-sodium, norflurazon, cyhalofop-butyl, methomyl, thiram, acetochlor, and propiconazole). These replicate data, coupled with internal replicates designed within the blinded ToxCast chemical library, provided additional data to evaluate interindividual differences between hepatocyte preparations and their potential impact on chemical profiles.Cell morphology and integrity were evaluated using phase-contrast microscopy as an indicator of hepatocyte cell health (Tyson & Green, 1987). Cultures for each treatment group (i.e., media, vehicle [0.2% DMSO], positive control inducers [multiple concentrations], and the ToxCast chemicals [multiple concentrations]) were observed and cell morphology was assessed relative to vehicle control cultures at each harvest time point (0, 6, 24, or 48 h). […] Images were evaluated at the conclusion of the study to assess changes in cell integrity and account for the effects of chemical exposure on uncharacteristic changes in concentration-dependent gene expression profiles. The results from these determinations of apparent cytotoxicity were annotated (yes/no) alongside the corresponding qNPA data for reference.At the conclusion of each treatment period, hepatocyte cultures (96-well) were washed with 1 volume of HBSS, lysed by addition of 25 ul ArrayPlate lysis buffer (HTG, Tucson, AZ), and 70 ul/well of Denaturation Oil, denatured by incubation at 95C for 10 min, and frozen at approximately -70C until analysis by nuclease protection assay (qNPA) (Roberts et al., 2007). For qNPA analysis, cell lysates were thawed at 50C for approximately 30 min, qNPA probes were added, and samples were incubated at 95C for 10 min to begin the detection process by denaturing the target RNA, dissociating the duplexes and secondary structure hybridization. At the conclusion of the hybridization period, S1 nuclease reagent was added to each sample to digest all nonprotected nucleotides at 50C for 60-90 min. […]

Cytochrome P450 2C19 (Homo sapiens), sequence (P33261 whole entry, looked up): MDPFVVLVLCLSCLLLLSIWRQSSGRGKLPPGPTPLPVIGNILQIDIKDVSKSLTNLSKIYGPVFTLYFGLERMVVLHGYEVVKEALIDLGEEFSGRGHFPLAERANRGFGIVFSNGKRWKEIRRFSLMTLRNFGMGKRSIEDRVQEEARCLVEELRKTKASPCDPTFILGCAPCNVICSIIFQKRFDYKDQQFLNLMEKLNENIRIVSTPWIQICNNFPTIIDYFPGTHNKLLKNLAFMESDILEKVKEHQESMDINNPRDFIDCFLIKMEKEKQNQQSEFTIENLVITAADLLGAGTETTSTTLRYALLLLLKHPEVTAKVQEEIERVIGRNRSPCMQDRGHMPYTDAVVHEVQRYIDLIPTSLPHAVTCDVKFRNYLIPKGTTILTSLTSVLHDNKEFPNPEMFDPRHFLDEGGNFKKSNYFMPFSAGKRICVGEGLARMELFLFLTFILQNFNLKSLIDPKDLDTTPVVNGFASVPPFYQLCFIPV

SMILES | outcome
CC(C)(c1ccc(O)cc1)c1ccc(O)cc1 | inactive
Oc1ccc(C(c2ccc(O)cc2)C(Cl)(Cl)Cl)cc1 | inactive
CSC(=O)c1cccc2nnsc12 | inactive
CCC(C)OC(=O)N1CCCCC1CCO (centres undefined) | inactive
COC(=O)c1ccccc1S(=O)(=O)NC(=O)Nc1nc(OC(F)F)cc(OC(F)F)n1 | inactive
COc1c(Cl)ccc(Cl)c1C(=O)O | inactive
S=C(S)NCCNC(=S)S.[Mn+2].[S-]C([S-])=NCCN=C([S-])[S-].[Zn+2] | inactive
CCOC(=O)NCCOc1ccc(Oc2ccccc2)cc1 | inactive
COC(=O)CSc1cc(N=c2sc(=O)n3n2CCCC3)c(F)cc1Cl | inactive
CCOC(=O)C(C)Oc1ccc(Oc2nc3ccc(Cl)cc3o2)cc1 (centres undefined) | inactive
CCCCOC(=O)C(C)Oc1ccc(Oc2ccc(C(F)(F)F)cn2)cc1 (centres undefined) | inactive
COC(=O)c1ccc(CNS(C)(=O)=O)cc1S(=O)(=O)NC(=O)Nc1nc(OC)cc(OC)n1 | inactive
CCOC(=O)COc1cc(-n2ncc(C(F)(F)F)c(C)c2=O)c(F)cc1Cl | inactive
Cc1nn(C)c(Oc2ccccc2)c1C=NOCc1ccc(C(=O)OC(C)(C)C)cc1 | inactive
CCCOC(=O)c1ccc(C(=O)OCCC)nc1 | inactive
COC(=O)c1ccccc1C(=O)O | inactive
COC(=O)c1ccc(I)cc1S(=O)(=O)NC(=O)Nc1nc(C)nc(OC)n1 | inactive
C#CCOC(=O)[C@@H](C)Oc1ccc(Oc2ncc(Cl)cc2F)cc1 | inactive
CCN(CC)C(=O)c1cccc(C)c1 | inactive
CC1(C)C(C=C(Cl)Cl)C1C(=O)OCc1cccc(Oc2ccccc2)c1 (centres undefined) | inactive
CCSC(=O)N(CC(C)C)CC(C)C | inactive
CCCN(CCC)C(=O)SCC | inactive
c1ccc(Nc2ccccc2)cc1 | inactive
COc1nc(C)nc(NC(=O)NS(=O)(=O)c2ccccc2OCCCl)n1 | inactive
